High-throughput results (PubChem)
Hits are enriched below; roughly 1.7% of the tested compounds scored in any of these assays.
Sa RN4220 lethal – kills Staphylococcus aureus RN4220; S. aureus RN4220 growth, OD600, 16 h; inhibition, % (test concentration not listed); 330,000 compounds, 0.33% hits; in the data active means inhibition above about 85%
BH1578 lux ind – quorum light induction in luxS cqsA deficient V. cholerae | V. cholerae BH1578 lux reporter, luminescence, 6 h | activation, % at 18.7 µM | AID 588436 | 350,000 compounds, 0.16% hits; in the data active means activation mostly above about 9.7%, no sharp cut-off
CCHF vOTU inh – CCHFV vOTU protease inhibition. inhibition, % at 11.5 µM. Pep-AMC fluorescence. 370,000 compounds, 0.55% hits; in the data active means inhibition above about 30%
PfHsp40 rescue – restores yeast growth despite PfHsp40 toxicity; growth rescue, % at 12.5 µM; S. cerevisiae expressing PfHsp40, growth rescue, ATP luminescence; 340,000 compounds, 0.68% hits; in the data active means growth rescue above about 28%, passing the limit was not always enough;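 further: yeast W303a lacking pdr1 and pdr3 grown in galactose medium; growth measured after three days at 30 °C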
Mtb hypoxia inh – inhibitors of hypoxia-regulated fluorescent reporter in Mycobacterium tuberculosis; 300,000 compounds, 0.1% hits; fluorescence inhibition, % (test concentration not listed); M. tuberculosis hypoxia-regulated fluorescent reporter, fluorescence; AID 1159583; in the data active means fluorescence inhibition mostly above about 23%, no sharp cut-off; inactive means mostly below about 17%
Sa ugtP lethal – compounds lethal to S. aureus RN4220 ugtP deletion mutant | OD600 growth, 16 h | growth inhibition, % (no concentration beside the values) | 330,000 compounds, 0.54% hits; in the data active means growth inhibition above about 68%
Hits are given with their value; i = inactive; nt = no result shown; + = active, no number; ! = not active in a repeat.

SMILES	Sa RN4220 lethal	BH1578 lux ind	CCHF vOTU inh	PfHsp40 rescue	Mtb hypoxia inh	Sa ugtP lethal
COc1ccc(-c2oc3c(OC)c(OC)c(OC)c(O)c3c(=O)c2OC)cc1OC	i	i	i	71	nt	i
O=c1c2ccccc2oc2ccc(-c3ccc4[nH]ccc4c3)cc12	i	i	i	i	i	92
CC(NC(=S)NC1CCC(C(C)(C)C)CC1)c1ccccc1 (stereo not given)	i	i	i	71	i	i
CC=CC(=O)N1CC2(CC(c3cccc(NC(=O)CCCCC)c3)=NO2)CC1C(N)=O (stereo not given)	i	nt	nt	nt	i	i
CN[C@@H]1[C@H](O)[C@H](NC)[C@H]2O[C@@]3(O)C(=O)C[C@@H](C)O[C@H]3O[C@@H]2[C@H]1O	i	72	i	i	nt	i
O=C1C=C(c2ccc3[nH]ccc3c2)CC(c2ccc(F)cc2)C1 (stereo not given)	i	nt	nt	nt	i	i
O=C(NN=Cc1cc(Cl)ccc1O)c1ccc(Br)cc1	i	nt	nt	nt	i	89.9
CC1CCCN(C2=NC(=O)C(=Cc3cn(-c4ccccc4)nc3-c3cccc(S(=O)(=O)N(C)C)c3)S2)C1 (stereo not given)	i	nt	nt	nt	i	i
Clc1ccc2c(c1)c1cc(Cl)ccc1n2CN1CCOCC1	i	i	i	367	i	84
CCc1ccc(OCC(=O)OCC(=O)NC2CCCC(C)C2C)cc1 (stereo not given)	i	i	i	i	i	i
COc1cc(C(=O)NN=CC2CC=CCC2)cc(OC)c1OC (stereo not given)	i	nt	nt	nt	i	i
COc1ccc(C2C=CCN(S(=O)(=O)c3cccc4cccnc34)CC(=O)N2Cc2ccc(F)cc2)cc1 (stereo not given)	i	nt	nt	nt	i	i
Cc1ccc2cc(CN(Cc3cccs3)Cc3nnnn3CC3CCCO3)c(=O)[nH]c2c1 (stereo not given)	i	i	i	i	i	i
O=C(C=CNc1ccc(F)c(Cl)c1)c1ccco1	i	nt	nt	nt	i	i
COC(=O)C1=C(c2cccc(C#N)c2)CC2CCC1N2C(=O)NC(C)C (stereo not given)	i	nt	nt	nt	i	i
CCOC(=O)C(CC)/C(C)=N\NC(=O)c1ccccc1O (stereo not given)	nt	i	i	110	nt	nt
CCc1ccccc1N(C(=O)c1cccs1)C1C=CS(=O)(=O)C1 (stereo not given)	i	i	i	33.6	i	i
O=[N+]([O-])c1ccc2c(c1Nc1ccccc1Cl)=NC1(CCCCC1)N=2	i	i	i	nt	i	i
O=CC1=C(c2ccccc2)Oc2ccccc2O1	i	i	i	494.6	i	i
COc1ccccc1OCCNC(=O)c1ccc(C(C)(C)C)cc1	i	i	i	i	i	i
Nc1ccc(N=Nc2ccccc2)c2ccccc12	i	i	i	i	i	i
CC1CN(C(C)CO)C(=O)c2cccc(NS(=O)(=O)c3cn(C)cn3)c2OC1CN(C)Cc1ccc(-c2ccccc2)cc1 (stereo not given)	i	nt	nt	nt	i	i
O=c1c2ccccc2c(-c2ccc(O)cc2)nn1-c1cccc(C(F)(F)F)c1	i	i	i	240	i	i
Cc1c(Cl)cccc1NC(=S)N(Cc1cccnc1)Cc1ccccc1Cl	i	i	i	35	i	i
COC1=CC(=O)[C@]2(C(Cl)C[C@]34C(OC)=C(OC)C(=O)C[C@]23CCN4C)C1O (stereo not given in full)	i	nt	nt	nt	i	i
SMILES	Sa RN4220 lethal	BH1578 lux ind	CCHF vOTU inh	PfHsp40 rescue	Mtb hypoxia inh	Sa ugtP lethal
CCOC(=O)C1C2COc3ccccc3C2N2C(=O)N(c3ccc(C(F)(F)F)cc3)C(=O)[C@]12C (stereo not given in full)	101!	nt	nt	nt	i	100!
Cc1cccc(N2CCN(C(=O)CSc3nnnn3C3CC3)CC2)c1C	i	i	i	i	i	i
CC(=O)O/C(=C1\CC2C3CC=C4CC(OC(C)=O)CCC4(C)C3CCC2(C)C1=O)C(F)(F)F (stereo not given)	99.9	nt	i	i	i	99.6
Cc1cc(C)c(C)c(OCCOCCN2CCN(C)CC2)c1	i	i	i	123	i	i
O=[N+]([O-])c1cccc(/C=C/C=NNc2nc(N3CCCCC3)nc(N3CCCCC3)n2)c1	i	nt	nt	nt	i	i
CCCCCC[N+](C)(C)CC/C=C1/c2ccccc2Sc2ccc(Cl)cc21	100	i	i	i	nt	99
CC(NNC(=S)N1CCN(c2ccccn2)CC1)c1nccc2ccccc12 (stereo not given)	nt	i	i	149	nt	nt
O=C(C1=CC(c2coc3ccccc3c2=O)CC(OCc2ccc(CO)cc2)O1)N1CCN(Cc2ccc3c(c2)OCO3)CC1 (stereo not given)	i	nt	nt	nt	i	i
CCOC1OC(C(=O)NC2CC2)=CC(c2coc3ccccc3c2=O)C1CCCO (stereo not given)	i	nt	nt	nt	i	i
C/C(=N\NC(=S)NC1CCCCC1)c1c(F)cccc1F	nt	i	i	45	nt	nt
O=C(C/C=N\O)Nc1ccc(Oc2ccccc2)cc1	nt	i	i	45.9	nt	nt
COc1ccc(OC)c(NC(=O)C2=C(C)NC(=O)NC2c2cccs2)c1 (stereo not given)	i	i	i	i	i	i
COc1cc(S(=O)(=O)NC2CCCCC2)ccc1Cl	i	i	i	91.1	nt	i
